# PubChem BioAssay (NCI)
# This is part of a sample that, as a whole, favours compounds with a hit. Of some 83,000 tested, about 20% had one in any assay.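 Note: values are percent growth. 100 is the growth of untreated cells, values between 100 and 0 indicate rising inhibition; between -100 and 0 indicates cell death.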 A number with no mark means an inactive call. Calls of active or inactive are those of the source. Rule for the calls: active = growth percent below 10; inactive = the rest.
# Experiments:
# Assay in all cases: NCI-60 one-dose screen, 48 h (100 = growth as untreated, 0 = no growth, -100 = all killed)
# Settings in all cases: 10 µM unless noted
# NCI-H23 lung = system: NCI-H23 lung
# NCI-H226 lung = system: NCI-H226 lung
# NCI-H322M lung = system: NCI-H322M lung
# HOP-62 NSCLC = system: HOP-62 NSCLC
# NCI-H460 lung = system: NCI-H460 lung
# HOP-92 NSCLC = system: HOP-92 NSCLC
# NCI-H522 lung = system: NCI-H522 lung
# A549/ATCC NSCLC = system: A549/ATCC NSCLC
# 786-0 renal = system: 786-0 renal
# COLO 205 colon = system: COLO 205 colon
# DU-145 prostate = system: DU-145 prostate
# K-562 leukemia = system: K-562 leukemia
# MALME-3M melanoma = system: MALME-3M melanoma
# MDA-MB-231 breast = system: MDA-MB-231 breast
# RXF 393 renal = system: RXF 393 renal
# SF-268 CNS = system: SF-268 CNS
# SF-295 CNS = system: SF-295 CNS
# SF-539 CNS = system: SF-539 CNS
# UACC-257 melanoma = system: UACC-257 melanoma
# M14 melanoma = system: M14 melanoma
SMILES,growth (NCI-H23 lung),growth (NCI-H226 lung),growth (NCI-H322M lung),growth (HOP-62 NSCLC),growth (NCI-H460 lung),growth (HOP-92 NSCLC),growth (NCI-H522 lung),growth (A549/ATCC NSCLC),growth (786-0 renal),growth (COLO 205 colon),growth (DU-145 prostate),growth (K-562 leukemia),growth (MALME-3M melanoma),growth (MDA-MB-231 breast),growth (RXF 393 renal),growth (SF-268 CNS),growth (SF-295 CNS),growth (SF-539 CNS),growth (UACC-257 melanoma),growth (M14 melanoma)
CC(C)C[C@@H](NC(=O)[C@@H](Cc1ccccc1)NC(=O)c1cnccn1)B1O[C@H]2[C@H](O)[C@@H](C(=O)NCCCC[C@@H]3NC(=O)[C@@H](Cc4ccccc4)NC(=O)[C@H](CC(=O)O)NC(=O)CNC(=O)[C@H](CCCN=C(N)N)NC3=O)O[C@@H](CN)[C@H]2O1,-29.2% (active),-45.8% (active),6.41% (active),-50.5% (active),-44.6% (active),-70.4% (active),-67.9% (active),-55.2% (active),-12.8% (active),-81.1% (active),-8.32% (active),2.76% (active),-20.6% (active),-9.73% (active),-85.9% (active),-37.1% (active),-73.5% (active),-31.9% (active),-28% (active),-0.783% (active)
CC1(C)CC[C@]2(C(=O)Nc3ccccn3)CC[C@]3(C)C(=CC[C@@H]4[C@@]5(C)C/C(=C/c6ccncc6)C(=O)C(C)(C)[C@@H]5CC[C@]43C)[C@@H]2C1,34.4%,28.1%,62.6%,70.9%,6.3% (active),43.4%,40.1%,26.6%,44.2%,2.97% (active),33.9%,11%,-2.79% (active),48.8%,-21.5% (active),72.5%,30.8%,16.2%,48.4%,20.6%
CN(C)c1cccc2[nH]c(-c3[nH]ncc3Nc3ccnc(N)n3)nc12,-45.1% (active),-26.6% (active),-13.6% (active),-19.6% (active),-32.7% (active),-11.3% (active),-24.6% (active),-7.09% (active),-58% (active),-64% (active),-5.08% (active),3.38% (active),-79% (active),-18.8% (active),-86.3% (active),-25.3% (active),-41.5% (active),-83.8% (active),-65.8% (active),-79.9% (active)
CCC1C(=O)COC1=O (stereo not given),95.7%,100%,104%,77.1%,105%,80.6%,77.7%,64.1%,101%,100%,108%,92%,99.3%,-22.4% (active),122%,101%,97.9%,105%,81.8%,93.2%
Cc1cc(N2CCN(C)CC2)nc(N(CCNc2ccnc3cc(Cl)ccc23)Cc2ccco2)n1,57.5%,92.9%,51%,26.8%,24.3%,49.2%,53.7%,41.4%,32.6%,-5.82% (active),56.8%,1.61% (active),-57.7% (active),9.87% (active),40.4%,52.8%,-15.3% (active),-68.3% (active),5.22% (active),-87.5% (active)
C[C@H]1OC(=O)/C=C/[C@@H](O)[C@@H](O)CCCCCCCC[C@@H]1O,95.1%,89.3%,96.2%,82.9%,102%,82.8%,79.5%,73.6%,97.5%,95.1%,107%,91.6%,98.1%,109%,107%,102%,98.9%,97.7%,82.5%,96.3%
Cc1ccc(S(=O)(=O)Nc2ccc(-c3cc(-c4cccc(F)c4)c(C#N)c(N)n3)cc2)cc1,55.3%,36.7%,72.2%,53.1%,93.3%,-39.3% (active),-71.4% (active),33%,13.4%,23.9%,49.4%,2.53% (active),44.4%,20.6%,-18.2% (active),47%,78.9%,24%,41.9%,-8.83% (active)
Fc1ccc2c(c1)c(-c1nc(-c3c[nH]c4ncccc34)cs1)cn2CCCN1CCCCC1,84.9%,80%,80.6%,65.3%,13%,45.4%,94.3%,65.7%,61.9%,-73.1% (active),66.7%,-58.8% (active),49.8%,55.3%,69.4%,66.6%,93.2%,61.4%,100%,-81% (active)
O=C(/C(=C(\C(=O)c1ccccc1)c1ccccc1)c1ccccc1)c1ccccc1,42%,63.9%,76%,80.3%,25.1%,37.8%,43.3%,28.9%,69.9%,53.2%,80.1%,14.1%,77.2%,66.7%,69.5%,56.2%,54.7%,82.1%,68.8%,66.3%
Cc1csc(Nc2nc(-c3ccc(Cl)cc3)nc(C(Cl)(Cl)Cl)n2)n1,95.3%,110%,-3.18% (active),76.4%,56.6%,83.3%,92.8%,34.6%,89.5%,52.6%,12.6%,87.2%,99.9%,79.9%,87.1%,90.5%,60.8%,87.2%,98.7%,95.9%
O=C1CCC/C=C\C[C@H]2C=C(Cl)C(=O)/C2=C/C[C@H](CCCCC(F)(F)F)OC(=O)CCC/C=C\C[C@H]2C=C(Cl)C(=O)/C2=C/C[C@H](CCCCC(F)(F)F)O1,-35.2% [7.5 µM] (active),-19.3% [7.5 µM] (active),-36.9% [7.5 µM] (active),-29.9% [7.5 µM] (active),-33.2% [7.5 µM] (active),-58.4% [7.5 µM] (active),-62.2% [7.5 µM] (active),-44.5% [7.5 µM] (active),-55% [7.5 µM] (active),-57.2% [7.5 µM] (active),0.342% [7.5 µM] (active),1.45% [7.5 µM] (active),-18.2% [7.5 µM] (active),-22.9% [7.5 µM] (active),-92% [7.5 µM] (active),6.24% [7.5 µM] (active),-37.6% [7.5 µM] (active),-12.5% [7.5 µM] (active),-55.3% [7.5 µM] (active),-62.1% [7.5 µM] (active)
CC(=O)c1c(C)[nH]c(-c2nc3ccc(N4CCN(C)CC4)cc3[nH]2)c1-c1ccc2c(c1)OCCO2,50.1%,47.9%,45.8%,33.7%,62.7%,39%,48.7%,44%,40.9%,12.7%,74.3%,31.2%,33.7%,36%,49.2%,68.8%,44.4%,41.7%,48.2%,40.1%
COc1ccc(C2CC(=O)c3c(nc4ccc(Cl)cc4c3N)C2)cc1 (stereo not given),102%,104%,104%,109%,104%,98.3%,100%,106%,97%,114%,101%,93.4%,106%,114%,99.3%,108%,95.4%,107%,113%,103%
NCCn1cc(-c2nc(-c3c[nH]c4ncccc34)cs2)c2cc(Br)ccc21,81.9%,80.3%,80.1%,78.1%,14.9%,53.6%,100%,65.3%,87.3%,-17.1% (active),82.3%,19.4%,95.9%,56.7%,80.5%,82.8%,102%,84.2%,95.5%,87.7%
Cc1cc(C)n(Cc2cc(C(C)(C)C)cc(C(C)(C)C)c2)c(=O)c1C#N,101%,93.3%,92.5%,96.3%,93.9%,86%,83.9%,98%,93.5%,110%,103%,88.1%,82.4%,82.5%,101%,94.8%,85.9%,90.8%,102%,89.8%
